# Source: PubChem BioAssay
# Calls of active or inactive are those of the source. Unless noted, the rule behind the calls is not given here.
# How the values were obtained:
# [1] = system: Wnt5a (protein binding on small-molecule microarray); assay: Wnt5a binders on small-molecule microarray, primary screen, biophysical, 635/667 nm fluorescence (AID 1142); details: 635 nm fluorescence, higher = more signal;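 note: fluorescence read at 667 nm with signal to noise per printed feature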
# [2] = cell viability in Huh7 cells, primary screen, cytotoxicity control for HCV replication inhibitor project, CellTiter-Glo luminescence, basal, 48 h (AID 1143); details: Huh7 HCV replicon, higher = more signal, called active from +8 up or from −8 down;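 note: Huh7 hepatoma cells carrying a hepatitis C replication reporter with no stimulus; test concentration not given here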
# [3] = P. aeruginosa biofilm formation inhibitors, primary screen, PAO1 strain, BacTiter-Glo luminescence, LB-PBS (AID 1144); details: 12 h, higher = more signal
# [4] = CREB reporter modulators without forskolin, primary screen, cell-based, PC12, CRE-LacZ reporter, unstimulated (AID 1145); details: no forskolin, luminescence, 4.5 h, higher = more signal, called active from +8 up or from −8 down
# [5] = CREB reporter modulators under forskolin, primary screen, cell-based, PC12, CRE-LacZ reporter, forskolin-stimulated (AID 1146); details: luminescence, 4.5 h, higher = more signal, called active from +8 up or from −8 down;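 note: PC12 cells with 6xCRE LacZ reporter stimulated by forskolin 10 µM; beta-galactosidase reporter signal reflecting CREB driven transcription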
# [6] = biological target: Streptavidin (Streptomyces avidinii) (UniProt P22629); assay: streptavidin binders on small-molecule microarray, primary screen, artefact control for SMM compound annotation, biophysical, 635/667 nm fluorescence (AID 1147); details: streptavidin binding, higher = more signal;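 note: signal reflects streptavidin binding to arrayed compounds as a control protein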
# Chain of Streptavidin (Streptomyces avidinii) (P22629 whole entry, looked up): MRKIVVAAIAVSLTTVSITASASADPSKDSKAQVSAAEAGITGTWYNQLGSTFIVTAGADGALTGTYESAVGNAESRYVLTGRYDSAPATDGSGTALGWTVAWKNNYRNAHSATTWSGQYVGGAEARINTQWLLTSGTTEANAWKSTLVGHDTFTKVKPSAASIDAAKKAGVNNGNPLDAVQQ
# [7] = small-molecule binders of probe aInhba, primary screen, biochemical, small-molecule microarray, 635/667 nm fluorescence (AID 1148); details: higher = more signal;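 note: score merges 667nm spot fluorescence with signal-to-noise for antibody binding to printed compounds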
# Torsin-1A (Homo sapiens) [8] = biological target: Torsin-1A (Homo sapiens) (UniProt O14656); assay: torsin A binders from cell lysate, primary screen, small-molecule microarray, wild-type, 635/667 nm (AID 1149); details: COS7 hTOR1A-WT lysate, 635 nm fluorescence, higher = more signal
# Chain of Torsin-1A (Homo sapiens) (O14656 whole entry, looked up): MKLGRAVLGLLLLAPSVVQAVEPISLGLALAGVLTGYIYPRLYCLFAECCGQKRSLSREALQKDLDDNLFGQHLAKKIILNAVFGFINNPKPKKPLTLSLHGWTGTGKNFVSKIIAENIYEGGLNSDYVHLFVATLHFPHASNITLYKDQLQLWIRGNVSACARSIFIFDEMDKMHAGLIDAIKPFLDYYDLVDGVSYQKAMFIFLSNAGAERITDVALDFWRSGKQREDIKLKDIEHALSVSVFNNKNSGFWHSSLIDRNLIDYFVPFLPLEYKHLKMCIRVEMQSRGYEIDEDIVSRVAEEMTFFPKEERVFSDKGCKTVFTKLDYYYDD
# Torsin-1A (Homo sapiens) [9] = biological target: Torsin-1A (Homo sapiens) (UniProt O14656); assay: small-molecule binders of mutant TOR1A in lysate, primary screen, cell lysate, small-molecule microarray, COS7 lysate, 635/667 nm fluorescence (AID 1150); details: COS7 hTOR1A mutant lysate, 635 nm fluorescence, higher = more signal;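 note: score pools 667 nm emission and signal to noise measuring lysate protein binding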
# [10] = system: Sonic hedgehog protein (Shh); assay: small-molecule binders of Shh protein, primary screen, biochemical, small-molecule microarray, 635/667 nm fluorescence (AID 1151); details: small-molecule microarray binding, 635 nm fluorescence; higher = more signal;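 note: Shh protein binding to compounds spotted on small-molecule microarray slides; score combines spot fluorescence intensity with signal-to-noise across triplicate slides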
# [11] = E. coli DRC41 culture turbidity changes, primary screen, E. coli filamentation inducer project, strain DRC41, OD650, 48 h (AID 1152);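 note: E. coli MC1000 strain DRC41 lacking acrAB efflux pump and sulA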; details: E. coli DRC41 (acrAB sulA), higher = more signal, called active from +8 up or from −8 down
# [12] = small-molecule binders of probe aLefty1, primary screen, biochemical, small-molecule microarray, 635/667 nm fluorescence (AID 1153); details: higher = more signal;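 note: score merges spot fluorescence with signal-to-noise ratio from the scanned slide images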
# [13] = PSAC antagonists in infected red cells, primary screen, cell-based, P. falciparum Indochina, OD700, 1 h (AID 1154); details: P. falciparum Indochina infected RBC osmotic lysis, higher = more signal, called active from +8 up or from −8 down
# [14] = PSAC antagonists in infected red cells, primary screen, cell-based, P. falciparum Indochina, OD700, 2 h (AID 1155);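 note: lysis reports solute entry through the parasite surface anion channel PSAC; channel blockers reduce lysis of infected cells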; details: P. falciparum Indochina infected erythrocytes, osmotic lysis OD700; higher = more signal, called active from +8 up or from −8 down
# [15] = osmotic lysis modulators in infected erythrocytes, primary screen, PSAC antagonist project, cell-based, P. falciparum Indochina, OD700, 3 h (AID 1156); details: higher = more signal, called active from +8 up or from −8 down
# [16] = PSAC antagonists in infected red cells, primary screen, cell-based, P. falciparum Indochina, OD700, 18 h (AID 1157); details: P. falciparum Indochina infected erythrocytes, osmotic lysis OD700, 18 h; higher = more signal, called active from +8 up or from −8 down
# [17] = modulators of S6 phosphorylation in cells, primary screen, cell-based, A549, cytoblot, luminescence, serum-stimulated (AID 1158); details: A549 phospho-S6 cytoblot, 5 h, higher = more signal;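 note: serum-stimulated A549 lung adenocarcinoma cells; signal is phosphorylated S6 detected by cytoblot immunostaining with HRP secondary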
# [18] = biological target: NADPH oxidase 2 (Homo sapiens) (UniProt P04839); assay: NOX2-dependent H2O2 signal modulators, primary screen, NOX inhibitor project, cell-based, HEK293-NOX2, PMA-stimulated, Amplex Red fluorescence (AID 1159); details: 45 min, higher = more signal, called active from +8 up or from −8 down; note: test concentration not given here
# Chain of NADPH oxidase 2 (Homo sapiens) (P04839 whole entry, looked up): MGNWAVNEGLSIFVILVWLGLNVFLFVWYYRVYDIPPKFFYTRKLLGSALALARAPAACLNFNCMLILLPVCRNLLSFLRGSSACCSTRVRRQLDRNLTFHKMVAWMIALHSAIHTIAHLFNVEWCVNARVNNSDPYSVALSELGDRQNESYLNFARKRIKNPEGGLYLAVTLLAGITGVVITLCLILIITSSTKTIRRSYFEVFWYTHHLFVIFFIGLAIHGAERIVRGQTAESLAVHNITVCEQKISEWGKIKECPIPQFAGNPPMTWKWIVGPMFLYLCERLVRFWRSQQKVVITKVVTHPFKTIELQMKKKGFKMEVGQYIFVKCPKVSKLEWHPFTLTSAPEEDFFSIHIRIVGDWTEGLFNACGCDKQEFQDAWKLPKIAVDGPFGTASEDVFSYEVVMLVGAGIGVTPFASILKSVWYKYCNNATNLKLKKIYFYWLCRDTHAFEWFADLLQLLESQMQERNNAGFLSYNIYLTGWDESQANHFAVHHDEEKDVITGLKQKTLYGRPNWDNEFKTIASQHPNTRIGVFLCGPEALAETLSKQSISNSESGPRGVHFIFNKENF
# [19] = biological target: NADPH oxidase 4 (Homo sapiens) (UniProt Q9NPH5); assay: NOX4-dependent H2O2 signal modulators, primary screen, NOX inhibitor project, cell-based, HEK293-NOX4, tetracycline-induced, Amplex Red fluorescence (AID 1160); details: 45 min, higher = more signal, called active from +8 up or from −8 down
# Chain of NADPH oxidase 4 (Homo sapiens) (Q9NPH5 whole entry, looked up): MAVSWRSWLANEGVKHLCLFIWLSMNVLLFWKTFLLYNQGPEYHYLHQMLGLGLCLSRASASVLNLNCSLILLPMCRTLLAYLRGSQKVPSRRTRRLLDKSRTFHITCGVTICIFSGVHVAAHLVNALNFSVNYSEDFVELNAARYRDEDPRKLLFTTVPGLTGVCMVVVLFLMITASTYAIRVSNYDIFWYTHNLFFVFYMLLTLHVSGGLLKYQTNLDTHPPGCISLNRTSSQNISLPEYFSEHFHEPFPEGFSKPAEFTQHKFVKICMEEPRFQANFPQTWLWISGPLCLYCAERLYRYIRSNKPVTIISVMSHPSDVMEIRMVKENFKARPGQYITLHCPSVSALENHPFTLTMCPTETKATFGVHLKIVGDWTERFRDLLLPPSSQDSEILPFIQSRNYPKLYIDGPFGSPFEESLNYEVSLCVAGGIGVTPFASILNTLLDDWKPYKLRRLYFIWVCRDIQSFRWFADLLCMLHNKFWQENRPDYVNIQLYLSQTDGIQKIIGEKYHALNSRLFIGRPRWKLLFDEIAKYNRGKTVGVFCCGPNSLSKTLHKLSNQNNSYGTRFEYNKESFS
# [20] = biological target: NADPH oxidase 5 (Homo sapiens) (UniProt Q96PH1); assay: NOX5-dependent H2O2 signal modulators, primary screen, NOX inhibitor project, cell-based, HEK293-NOX5, Amplex Red fluorescence (AID 1161); details: HEK293-NOX5, ionomycin, 45 min, higher = more signal
# Chain of NADPH oxidase 5 (Homo sapiens) (Q96PH1 whole entry, looked up): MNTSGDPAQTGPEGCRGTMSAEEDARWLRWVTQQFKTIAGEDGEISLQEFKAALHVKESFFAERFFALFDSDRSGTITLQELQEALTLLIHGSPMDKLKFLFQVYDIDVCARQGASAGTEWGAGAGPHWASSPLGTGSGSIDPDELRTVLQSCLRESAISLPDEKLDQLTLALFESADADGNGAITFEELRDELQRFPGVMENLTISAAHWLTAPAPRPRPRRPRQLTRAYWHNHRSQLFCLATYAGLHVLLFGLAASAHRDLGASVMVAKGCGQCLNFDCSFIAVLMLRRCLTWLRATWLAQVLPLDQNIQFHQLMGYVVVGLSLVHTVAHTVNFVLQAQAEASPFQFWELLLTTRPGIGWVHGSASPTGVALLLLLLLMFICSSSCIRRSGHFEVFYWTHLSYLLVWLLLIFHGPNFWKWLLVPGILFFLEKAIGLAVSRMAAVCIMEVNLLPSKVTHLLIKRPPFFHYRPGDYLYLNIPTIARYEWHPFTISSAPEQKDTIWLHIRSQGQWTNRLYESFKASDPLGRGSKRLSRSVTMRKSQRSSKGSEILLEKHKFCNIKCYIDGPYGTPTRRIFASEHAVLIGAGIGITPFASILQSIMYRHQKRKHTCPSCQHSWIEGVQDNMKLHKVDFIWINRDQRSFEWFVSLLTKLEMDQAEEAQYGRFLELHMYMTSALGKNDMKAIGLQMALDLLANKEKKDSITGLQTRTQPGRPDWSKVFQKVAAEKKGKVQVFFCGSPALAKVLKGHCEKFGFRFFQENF
Structure (SMILES),composite z-score [1],z-score [2],z-score [3],z-score [4],z-score [5],composite z-score [6],composite z-score [7],composite z-score (Torsin-1A (Homo sapiens) [8]),composite z-score (Torsin-1A (Homo sapiens) [9]),composite z-score [10],z-score [11],composite z-score [12],z-score [13],z-score [14],z-score [15],z-score [16],z-score [17],z-score [18],z-score [19],z-score [20]
C=CCC(OC(C)=O)[C@@H]1[C@@H](N(Cc2cccc3ccccc23)C(=O)c2ccc(C)cc2)c2cc(OCCCO)ccc2N1C(=O)c1ccc2ccccc2c1 (stereo not given in full),0.0228,-0.487 (inactive),-0.412 (inactive),1.22 (inactive),0.197 (inactive),0.128,0.0797,0.196,0.792,0.788,2.04 (inactive),0.25,0.306 (inactive),-0.171 (inactive),-1.1 (inactive),-0.888 (inactive),1.86,-1.14 (inactive),0.935 (inactive),2.64
COc1ccc(CCNC(=O)[C@@H]2c3ccccc3C(=O)N(Cc3ccccc3C(F)(F)F)[C@H]2c2ccc(CO)cc2)cc1,-0.189,-2.64 (inactive),-0.984 (inactive),-0.295 (inactive),-0.132 (inactive),-0.752,-0.168,-1.27,0.714,-0.25,0.163 (inactive),-0.144,3.68 (inactive),0.252 (inactive),1.73 (inactive),0.694 (inactive),-0.366,-0.536 (inactive),-2.38 (inactive),-3.69
O=C1NC(=O)C2C1C=CC(C(O)c1ccc3c(c1)OCO3)N2Nc1ccc(Cl)cc1Cl (stereo not given),-0.002,-0.0416 (inactive),-0.238 (inactive),0.0501 (inactive),-0.329 (inactive),0.347,0.249,0.0858,-0.446,-0.116,-3.85 (inactive),0.0861,7.58 (inactive),1.84 (inactive),-0.254 (inactive),1.56 (inactive),-0.593,-0.0436 (inactive),-5.24 (inactive),-3.26
NCCCCCCNC(=O)[C@H]1C[C@H]2C(=O)N3CCC[C@H]3C(=O)N2[C@H]1c1ccc(O)cc1,0.214,-0.734 (inactive),0.131 (inactive),0.0084 (inactive),-0.27 (inactive),0.0381,0.0047,0.624,0.553,1.86,-0.247 (inactive),-0.19,1.55 (inactive),0.507 (inactive),0.403 (inactive),0.253 (inactive),0.648,-0.019 (inactive),0.901 (inactive),0.386
COc1ccc([Si](C)(C)[C@@H]2[C@@H](CC(=O)N3Cc4ccccc4C[C@H]3CO)O[C@]3(C(=O)N(Cc4cccc(N5CCCCC5=O)c4)c4ccccc43)[C@H]2C)cc1,0.41,-3.71 (inactive),0.723 (inactive),1.88 (inactive),-0.136 (inactive),0.287,0.17,0.652,0.101,1.76,-0.261 (inactive),-0.147,4.07 (inactive),1.27 (inactive),1.64 (inactive),0.867 (inactive),0.297,-1.63 (inactive),0.265 (inactive),0.805
[N-]=[N+]=Nc1ccccc1[C@@H]1OC(c2ccc(OCCCO)cc2)=N[C@]1(CCS(=O)(=O)c1ccccc1)C(=O)NCc1ccccc1,0.554,-1.97 (inactive),0.156 (inactive),-0.744 (inactive),-0.653 (inactive),1.3,0.293,1.53,1.29,0.565,0.871 (inactive),1.01,28 (active),23.5 (active),1.29 (inactive),4.33 (inactive),-0.309,-1.86 (inactive),0.642 (inactive),1.15
COC(=O)[C@]1(Cc2ccccc2N=[N+]=[N-])N=C(c2ccc(OCCCO)cc2)O[C@@H]1c1ccccc1,0.0416,-5.29 (inactive),-0.566 (inactive),2.59 (inactive),15.8 (active),-0.189,0.125,-0.53,-0.23,-0.148,0.738 (inactive),-0.111,28.2 (active),27.2 (active),1.06 (inactive),7.41 (inactive),0.777,-1.49 (inactive),-0.013 (inactive),-1.12
COc1cc(NN2C(C(O)c3ccc(I)cc3)C=CC3C(=O)N(C)C(=O)C32)cc(OC)c1OC (stereo not given),0.212,-2.58 (inactive),-0.126 (inactive),-0.326 (inactive),-0.445 (inactive),-0.105,0.0074,-0.442,1.42,-0.441,-0.0511 (inactive),0.125,0.318 (inactive),0.168 (inactive),1.59 (inactive),-0.374 (inactive),1.28,-2.45 (inactive),-4.04 (inactive),-2.92
